Assay results reported in the supplement of paper PMC11732987, “Enantioselective OTUD7B fragment discovery through chemoproteomics screening and high-throughput optimisation” (Communications Chemistry, 2025).

Tests used:
Experiment in all cases: log2 ratio of Biotin-Ahx-Ub-VS probe labelling (fragment/DMSO); higher = less target engagement (more negative = stronger competition), active = hit call of the paper (q ≤ 0.05, log2 ratio ≤ -1)
Conditions in all cases: compound concentration: 200 uM; treatment time: 3 h
USP42 = target: T1, USP42 (UniProt Q9H9J4)
T1 sequence (whole entry): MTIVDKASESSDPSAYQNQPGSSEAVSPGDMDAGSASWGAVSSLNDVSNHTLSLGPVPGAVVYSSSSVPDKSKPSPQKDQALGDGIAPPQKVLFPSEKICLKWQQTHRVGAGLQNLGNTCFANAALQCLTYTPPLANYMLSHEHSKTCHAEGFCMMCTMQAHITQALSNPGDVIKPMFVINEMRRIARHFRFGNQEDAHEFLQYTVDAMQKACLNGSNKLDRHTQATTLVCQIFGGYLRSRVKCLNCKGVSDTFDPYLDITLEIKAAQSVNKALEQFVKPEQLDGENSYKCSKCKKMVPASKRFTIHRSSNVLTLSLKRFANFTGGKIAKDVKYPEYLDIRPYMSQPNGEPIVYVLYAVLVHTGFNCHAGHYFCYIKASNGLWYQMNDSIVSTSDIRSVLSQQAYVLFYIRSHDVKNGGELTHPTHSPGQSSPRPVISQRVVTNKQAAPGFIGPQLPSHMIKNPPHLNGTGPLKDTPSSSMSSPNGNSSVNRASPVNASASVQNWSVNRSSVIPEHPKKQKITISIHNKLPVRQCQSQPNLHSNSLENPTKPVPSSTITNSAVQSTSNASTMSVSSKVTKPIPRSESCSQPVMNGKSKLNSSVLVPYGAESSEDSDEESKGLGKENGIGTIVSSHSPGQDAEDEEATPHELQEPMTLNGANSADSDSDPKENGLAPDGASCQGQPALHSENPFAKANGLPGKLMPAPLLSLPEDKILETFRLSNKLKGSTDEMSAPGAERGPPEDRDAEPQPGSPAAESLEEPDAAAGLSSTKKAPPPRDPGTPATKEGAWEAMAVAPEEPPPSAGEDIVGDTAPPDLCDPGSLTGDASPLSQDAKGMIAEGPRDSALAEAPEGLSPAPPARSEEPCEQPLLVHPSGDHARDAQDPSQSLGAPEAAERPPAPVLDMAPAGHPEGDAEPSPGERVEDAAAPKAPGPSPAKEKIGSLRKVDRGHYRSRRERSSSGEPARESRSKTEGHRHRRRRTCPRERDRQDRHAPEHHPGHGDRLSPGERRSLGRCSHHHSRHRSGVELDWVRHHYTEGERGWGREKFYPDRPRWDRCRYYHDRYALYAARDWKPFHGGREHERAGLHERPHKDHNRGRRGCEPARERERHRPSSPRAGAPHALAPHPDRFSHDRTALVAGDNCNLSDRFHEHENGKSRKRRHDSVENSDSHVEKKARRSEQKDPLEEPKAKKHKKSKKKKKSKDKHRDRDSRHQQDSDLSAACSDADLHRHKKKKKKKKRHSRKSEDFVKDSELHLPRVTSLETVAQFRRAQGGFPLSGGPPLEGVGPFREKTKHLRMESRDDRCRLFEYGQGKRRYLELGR
Summary of the method: (§1)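 HEK293T lysate (495 µg per sample, in Tris/CHAPS/IGEPAL buffer with protease inhibitors) was treated in triplicate with fragment at 200 µM or with DMSO for 3 h. It was then treated with Biotin-Ahx-Ub-VS (0.5 µM final) for 1 h. Labelled DUBs were NeutrAvidin-enriched, digested with LysC and trypsin, and run by diaPASEF LC-MS/MS. Spectronaut label-free quantities were global-median-normalised. Values are average log2 ratios fragment/DMSO by unpaired t-test, using proteins with ≥2 unique peptides.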

USP46 = USP46 (UniProt P62068)
USP46, sequence (P62068 whole entry): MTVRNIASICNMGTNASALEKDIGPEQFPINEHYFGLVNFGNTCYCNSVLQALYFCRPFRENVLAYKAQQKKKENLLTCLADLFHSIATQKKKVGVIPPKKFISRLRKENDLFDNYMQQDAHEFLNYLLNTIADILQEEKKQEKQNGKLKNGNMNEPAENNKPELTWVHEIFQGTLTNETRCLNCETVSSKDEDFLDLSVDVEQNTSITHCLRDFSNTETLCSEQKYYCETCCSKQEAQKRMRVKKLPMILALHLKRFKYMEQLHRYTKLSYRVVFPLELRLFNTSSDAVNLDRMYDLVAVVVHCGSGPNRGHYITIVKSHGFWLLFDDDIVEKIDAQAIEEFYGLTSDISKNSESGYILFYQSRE
Summary of the method: as §1

USP47 = target: T2, USP47 (UniProt Q96K76)
T2 sequence (whole entry): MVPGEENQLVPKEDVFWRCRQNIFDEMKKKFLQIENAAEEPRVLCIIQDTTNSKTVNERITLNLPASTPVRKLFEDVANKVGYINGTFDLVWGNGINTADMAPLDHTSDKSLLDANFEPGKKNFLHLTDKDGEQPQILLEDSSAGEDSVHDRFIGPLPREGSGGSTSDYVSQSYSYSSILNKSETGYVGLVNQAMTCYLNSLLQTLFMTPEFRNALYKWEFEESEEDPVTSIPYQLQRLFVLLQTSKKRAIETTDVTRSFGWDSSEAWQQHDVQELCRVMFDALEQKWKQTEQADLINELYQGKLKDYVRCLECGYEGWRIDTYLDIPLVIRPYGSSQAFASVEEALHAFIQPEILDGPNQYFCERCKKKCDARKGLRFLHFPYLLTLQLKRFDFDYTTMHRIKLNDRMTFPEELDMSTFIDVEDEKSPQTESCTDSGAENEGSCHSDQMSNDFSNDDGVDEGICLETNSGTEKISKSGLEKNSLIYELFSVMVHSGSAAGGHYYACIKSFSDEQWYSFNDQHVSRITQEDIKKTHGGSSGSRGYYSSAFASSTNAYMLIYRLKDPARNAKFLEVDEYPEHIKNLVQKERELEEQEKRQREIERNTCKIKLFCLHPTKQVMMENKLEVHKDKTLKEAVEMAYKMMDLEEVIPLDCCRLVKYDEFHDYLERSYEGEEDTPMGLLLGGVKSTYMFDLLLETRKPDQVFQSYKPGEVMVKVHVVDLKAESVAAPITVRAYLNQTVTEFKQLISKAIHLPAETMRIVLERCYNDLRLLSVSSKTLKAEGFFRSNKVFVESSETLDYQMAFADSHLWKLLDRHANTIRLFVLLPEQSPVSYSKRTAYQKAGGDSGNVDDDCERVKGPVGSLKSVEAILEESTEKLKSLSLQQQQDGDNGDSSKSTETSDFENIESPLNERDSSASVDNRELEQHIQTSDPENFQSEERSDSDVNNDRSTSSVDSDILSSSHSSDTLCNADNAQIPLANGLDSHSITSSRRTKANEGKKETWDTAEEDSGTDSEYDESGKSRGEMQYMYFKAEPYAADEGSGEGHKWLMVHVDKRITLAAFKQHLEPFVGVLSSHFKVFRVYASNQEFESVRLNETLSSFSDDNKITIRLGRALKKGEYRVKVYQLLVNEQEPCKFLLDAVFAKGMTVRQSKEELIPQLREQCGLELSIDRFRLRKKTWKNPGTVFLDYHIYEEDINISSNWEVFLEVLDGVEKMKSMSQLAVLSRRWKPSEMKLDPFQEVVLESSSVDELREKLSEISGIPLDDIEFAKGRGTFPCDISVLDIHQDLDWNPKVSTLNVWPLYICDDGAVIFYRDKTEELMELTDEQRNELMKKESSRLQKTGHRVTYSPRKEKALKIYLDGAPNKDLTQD
Summary of the method: as §1

USP48 = target: T3, USP48 (UniProt Q86UV5)
T3 sequence (whole entry): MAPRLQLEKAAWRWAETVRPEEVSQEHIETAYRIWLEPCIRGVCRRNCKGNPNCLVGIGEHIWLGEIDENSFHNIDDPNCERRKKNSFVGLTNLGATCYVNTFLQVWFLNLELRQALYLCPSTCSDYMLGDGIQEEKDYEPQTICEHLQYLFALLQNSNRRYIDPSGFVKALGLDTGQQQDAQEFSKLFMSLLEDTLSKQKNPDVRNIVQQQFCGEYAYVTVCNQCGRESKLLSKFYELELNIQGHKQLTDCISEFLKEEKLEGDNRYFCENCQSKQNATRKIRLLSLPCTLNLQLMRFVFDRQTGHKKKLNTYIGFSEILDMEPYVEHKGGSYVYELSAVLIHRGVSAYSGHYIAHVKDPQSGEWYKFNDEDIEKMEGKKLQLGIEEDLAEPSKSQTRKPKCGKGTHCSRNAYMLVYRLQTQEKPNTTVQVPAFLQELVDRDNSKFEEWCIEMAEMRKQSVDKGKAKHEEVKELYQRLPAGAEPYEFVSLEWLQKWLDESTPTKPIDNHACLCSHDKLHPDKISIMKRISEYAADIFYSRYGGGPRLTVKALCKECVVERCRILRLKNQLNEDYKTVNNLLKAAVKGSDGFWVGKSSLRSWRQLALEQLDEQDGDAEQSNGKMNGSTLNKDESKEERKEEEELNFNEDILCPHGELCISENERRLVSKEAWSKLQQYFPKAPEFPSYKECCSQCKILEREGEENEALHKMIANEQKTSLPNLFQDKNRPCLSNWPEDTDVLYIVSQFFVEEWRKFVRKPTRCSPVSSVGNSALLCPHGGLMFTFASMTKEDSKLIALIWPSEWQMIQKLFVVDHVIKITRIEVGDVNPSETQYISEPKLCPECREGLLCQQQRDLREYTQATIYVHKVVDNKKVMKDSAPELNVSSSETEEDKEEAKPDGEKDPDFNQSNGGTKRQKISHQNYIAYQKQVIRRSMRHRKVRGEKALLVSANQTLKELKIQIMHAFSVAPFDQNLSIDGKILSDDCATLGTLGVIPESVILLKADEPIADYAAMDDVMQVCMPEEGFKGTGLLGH
Summary of the method: as §1

USP5 = target: T4, USP5 (UniProt P45974)
T4 sequence (whole entry): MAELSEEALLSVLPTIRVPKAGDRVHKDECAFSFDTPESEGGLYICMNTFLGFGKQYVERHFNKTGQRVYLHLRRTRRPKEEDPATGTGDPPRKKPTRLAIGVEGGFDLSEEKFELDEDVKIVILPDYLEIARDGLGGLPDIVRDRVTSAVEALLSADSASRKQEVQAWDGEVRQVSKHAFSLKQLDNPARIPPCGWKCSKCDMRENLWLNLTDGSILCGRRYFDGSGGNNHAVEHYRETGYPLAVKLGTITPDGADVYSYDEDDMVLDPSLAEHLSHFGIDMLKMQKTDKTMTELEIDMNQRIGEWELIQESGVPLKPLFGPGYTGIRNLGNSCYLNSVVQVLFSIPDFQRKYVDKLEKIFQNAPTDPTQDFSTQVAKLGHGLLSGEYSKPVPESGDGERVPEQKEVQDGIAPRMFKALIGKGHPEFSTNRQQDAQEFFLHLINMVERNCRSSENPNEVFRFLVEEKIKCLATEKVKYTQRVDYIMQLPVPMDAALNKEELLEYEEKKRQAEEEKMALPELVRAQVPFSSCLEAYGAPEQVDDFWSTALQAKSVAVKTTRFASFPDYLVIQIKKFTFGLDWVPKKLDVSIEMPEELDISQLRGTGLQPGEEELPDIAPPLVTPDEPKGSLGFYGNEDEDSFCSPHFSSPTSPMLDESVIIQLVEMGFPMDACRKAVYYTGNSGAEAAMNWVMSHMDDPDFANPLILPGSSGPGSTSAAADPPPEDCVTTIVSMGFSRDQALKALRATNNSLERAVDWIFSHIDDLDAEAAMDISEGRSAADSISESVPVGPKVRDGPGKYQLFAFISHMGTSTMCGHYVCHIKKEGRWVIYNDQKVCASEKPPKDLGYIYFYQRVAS
Summary of the method: as §1

USP54 = USP54 (UniProt Q70EL1)
USP54, sequence (Q70EL1 whole entry): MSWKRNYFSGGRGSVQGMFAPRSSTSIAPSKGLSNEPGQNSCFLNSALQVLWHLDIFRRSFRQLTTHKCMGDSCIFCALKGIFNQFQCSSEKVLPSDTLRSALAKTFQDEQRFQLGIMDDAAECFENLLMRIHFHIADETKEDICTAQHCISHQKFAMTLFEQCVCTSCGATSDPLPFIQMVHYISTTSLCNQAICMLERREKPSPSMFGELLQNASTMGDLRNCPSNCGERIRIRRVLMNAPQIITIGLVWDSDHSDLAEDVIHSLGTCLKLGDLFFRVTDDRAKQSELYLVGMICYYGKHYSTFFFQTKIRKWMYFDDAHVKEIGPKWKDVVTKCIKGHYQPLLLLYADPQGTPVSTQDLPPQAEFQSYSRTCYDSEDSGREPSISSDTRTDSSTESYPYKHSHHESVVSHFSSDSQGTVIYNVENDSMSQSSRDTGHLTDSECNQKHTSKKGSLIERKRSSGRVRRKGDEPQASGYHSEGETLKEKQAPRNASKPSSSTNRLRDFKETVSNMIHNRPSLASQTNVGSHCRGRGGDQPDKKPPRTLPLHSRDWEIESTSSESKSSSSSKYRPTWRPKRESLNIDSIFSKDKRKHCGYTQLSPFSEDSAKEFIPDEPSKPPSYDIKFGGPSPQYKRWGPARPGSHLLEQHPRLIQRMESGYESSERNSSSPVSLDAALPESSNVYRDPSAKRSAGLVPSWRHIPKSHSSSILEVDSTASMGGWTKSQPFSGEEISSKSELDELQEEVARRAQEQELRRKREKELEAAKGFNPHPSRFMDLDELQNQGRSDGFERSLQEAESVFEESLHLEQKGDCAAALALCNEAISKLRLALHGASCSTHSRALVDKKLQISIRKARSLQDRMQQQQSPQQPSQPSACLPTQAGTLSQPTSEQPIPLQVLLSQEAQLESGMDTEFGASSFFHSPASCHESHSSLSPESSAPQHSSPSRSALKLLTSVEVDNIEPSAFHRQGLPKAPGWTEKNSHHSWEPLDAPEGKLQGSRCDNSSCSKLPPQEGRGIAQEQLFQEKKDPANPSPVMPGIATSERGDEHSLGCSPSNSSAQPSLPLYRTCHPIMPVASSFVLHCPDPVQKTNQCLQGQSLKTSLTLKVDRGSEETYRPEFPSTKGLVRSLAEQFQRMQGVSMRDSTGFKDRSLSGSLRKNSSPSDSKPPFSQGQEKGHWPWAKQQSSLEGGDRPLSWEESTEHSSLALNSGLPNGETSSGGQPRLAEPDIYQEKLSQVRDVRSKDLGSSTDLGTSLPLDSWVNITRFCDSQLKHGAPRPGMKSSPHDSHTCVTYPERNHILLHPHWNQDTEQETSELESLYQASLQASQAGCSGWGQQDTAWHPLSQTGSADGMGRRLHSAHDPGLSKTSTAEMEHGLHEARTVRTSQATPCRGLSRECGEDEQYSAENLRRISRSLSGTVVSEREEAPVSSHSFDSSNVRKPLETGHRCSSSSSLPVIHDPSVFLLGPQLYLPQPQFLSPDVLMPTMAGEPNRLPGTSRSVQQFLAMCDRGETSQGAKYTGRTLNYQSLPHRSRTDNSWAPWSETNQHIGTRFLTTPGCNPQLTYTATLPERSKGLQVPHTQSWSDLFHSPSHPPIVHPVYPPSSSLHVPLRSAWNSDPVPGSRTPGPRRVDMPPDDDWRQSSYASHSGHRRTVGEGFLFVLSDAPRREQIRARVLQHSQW
Summary of the method: as §1

USP7 = USP7 (UniProt Q93009)
USP7, sequence (Q93009 whole entry, looked up): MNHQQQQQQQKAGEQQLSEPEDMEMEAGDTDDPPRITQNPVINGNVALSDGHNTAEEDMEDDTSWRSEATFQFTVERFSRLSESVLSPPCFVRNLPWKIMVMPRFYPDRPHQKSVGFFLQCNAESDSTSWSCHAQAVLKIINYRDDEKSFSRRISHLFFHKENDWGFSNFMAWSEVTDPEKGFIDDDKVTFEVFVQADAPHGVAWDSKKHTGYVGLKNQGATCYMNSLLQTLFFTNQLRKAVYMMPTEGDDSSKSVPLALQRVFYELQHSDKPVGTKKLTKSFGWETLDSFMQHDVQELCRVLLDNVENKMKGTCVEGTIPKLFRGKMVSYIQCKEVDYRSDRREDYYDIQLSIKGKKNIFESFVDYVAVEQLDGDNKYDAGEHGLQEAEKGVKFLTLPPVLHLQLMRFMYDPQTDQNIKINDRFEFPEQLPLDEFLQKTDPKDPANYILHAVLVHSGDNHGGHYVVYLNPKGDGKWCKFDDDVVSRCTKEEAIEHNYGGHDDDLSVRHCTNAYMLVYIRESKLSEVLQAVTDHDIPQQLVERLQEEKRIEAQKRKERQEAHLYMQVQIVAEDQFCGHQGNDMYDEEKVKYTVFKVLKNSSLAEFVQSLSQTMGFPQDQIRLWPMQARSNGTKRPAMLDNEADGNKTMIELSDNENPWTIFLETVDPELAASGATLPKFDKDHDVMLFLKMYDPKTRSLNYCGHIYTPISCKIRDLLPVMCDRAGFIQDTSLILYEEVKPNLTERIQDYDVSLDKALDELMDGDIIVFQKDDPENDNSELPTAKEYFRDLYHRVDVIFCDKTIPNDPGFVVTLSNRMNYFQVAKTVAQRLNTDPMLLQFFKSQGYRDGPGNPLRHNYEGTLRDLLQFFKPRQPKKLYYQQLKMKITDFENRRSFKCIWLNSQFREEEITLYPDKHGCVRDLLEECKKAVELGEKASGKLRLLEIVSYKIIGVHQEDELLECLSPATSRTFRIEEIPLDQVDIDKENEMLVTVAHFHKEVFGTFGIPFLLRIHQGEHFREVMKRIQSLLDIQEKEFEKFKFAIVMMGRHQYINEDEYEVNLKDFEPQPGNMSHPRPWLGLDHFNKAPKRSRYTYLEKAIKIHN
Summary of the method: as §1

USP8 = target: T5, USP8 (UniProt P40818)
T5 sequence (whole entry): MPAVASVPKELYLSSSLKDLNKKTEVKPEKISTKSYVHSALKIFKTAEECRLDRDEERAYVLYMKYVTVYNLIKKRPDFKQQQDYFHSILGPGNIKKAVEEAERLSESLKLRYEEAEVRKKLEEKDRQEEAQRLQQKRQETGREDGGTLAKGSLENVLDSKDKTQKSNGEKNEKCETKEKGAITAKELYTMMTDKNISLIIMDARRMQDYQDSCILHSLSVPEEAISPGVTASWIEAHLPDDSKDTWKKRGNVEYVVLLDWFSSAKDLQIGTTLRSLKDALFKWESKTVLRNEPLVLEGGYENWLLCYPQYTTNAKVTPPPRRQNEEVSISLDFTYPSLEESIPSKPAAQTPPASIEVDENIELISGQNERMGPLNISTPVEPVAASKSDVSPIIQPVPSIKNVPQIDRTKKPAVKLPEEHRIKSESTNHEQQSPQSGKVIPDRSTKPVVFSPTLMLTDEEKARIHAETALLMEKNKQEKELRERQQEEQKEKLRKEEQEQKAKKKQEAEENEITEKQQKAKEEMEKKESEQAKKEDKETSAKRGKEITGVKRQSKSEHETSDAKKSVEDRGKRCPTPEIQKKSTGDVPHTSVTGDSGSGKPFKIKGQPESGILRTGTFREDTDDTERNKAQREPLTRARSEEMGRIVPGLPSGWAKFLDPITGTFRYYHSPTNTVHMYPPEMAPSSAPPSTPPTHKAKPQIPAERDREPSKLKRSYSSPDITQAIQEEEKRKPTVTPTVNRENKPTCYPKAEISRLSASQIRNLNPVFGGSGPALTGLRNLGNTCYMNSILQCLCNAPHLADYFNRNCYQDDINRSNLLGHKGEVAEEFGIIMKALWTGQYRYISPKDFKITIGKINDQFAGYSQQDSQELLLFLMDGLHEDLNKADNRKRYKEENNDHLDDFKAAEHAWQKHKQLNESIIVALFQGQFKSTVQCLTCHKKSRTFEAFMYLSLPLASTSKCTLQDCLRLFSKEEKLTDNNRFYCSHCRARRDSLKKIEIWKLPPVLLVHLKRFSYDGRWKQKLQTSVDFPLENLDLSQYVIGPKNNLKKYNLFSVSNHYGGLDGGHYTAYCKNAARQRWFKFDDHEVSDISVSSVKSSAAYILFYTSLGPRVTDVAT
Summary of the method: as §1

Measured: log2 ratio of Biotin-Ahx-Ub-VS probe labelling

Cc1cccc(N(CCC#N)C(=O)CCl)c1C
inactive: USP42 0.0225 | USP46 0.0197 | USP47 -0.354 | USP48 -0.0383 | USP5 0.289 | USP54 0.431 | USP7 -0.47 | USP8 0.0891
